Compounds without any hit were thinned out: in the full panel of roughly 83,000, 20% have a hit.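 Percent growth is the endpoint: 0 to 100 indicates growth inhibition (40 means 60% inhibition), 0 means no net growth, and negative values indicate cell death.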 Unmarked numbers belong to inactive results. Active and inactive are the calls of the source. How the source made its calls: active means growth percent below 10; inactive means the rest.
Legend:
Test in all cases: NCI-60 one-dose screen, 48 h (100 = growth as untreated, 0 = no growth, -100 = all killed)
Settings in all cases: 10 µM unless noted
[1] = test system: HCT-15 colon
[2] = test system: HT29 colon
[3] = test system: SNB-75 CNS
[4] = test system: SNB-19 CNS
[5] = test system: U251 CNS
[6] = test system: PC-3 prostate
[7] = test system: SK-MEL-5 melanoma
[8] = test system: LOX IMVI melanoma
[9] = test system: SK-MEL-28 melanoma
[10] = test system: SK-MEL-2 melanoma
[11] = test system: EKVX NSCLC
[12] = test system: SN12C renal
[13] = test system: UO-31 renal
[14] = test system: TK-10 renal
[15] = test system: ACHN renal
[16] = test system: A498 renal
[17] = test system: CCRF-CEM leukemia
[18] = test system: MOLT-4 leukemia
[19] = test system: CAKI-1 renal

| SMILES | growth [1] | growth [2] | growth [3] | growth [4] | growth [5] | growth [6] | growth [7] | growth [8] | growth [9] | growth [10] | growth [11] | growth [12] | growth [13] | growth [14] | growth [15] | growth [16] | growth [17] | growth [18] | growth [19] |
| --- | --- | --- | --- | --- | --- | --- | --- | --- | --- | --- | --- | --- | --- | --- | --- | --- | --- | --- | --- |
| Cc1cc(N2CCCCC2)nc(N(CCCNc2ccnc3cc(Cl)ccc23)Cc2ccco2)n1 | 11.3% | 2.02% (active) | 54.3% | 27.4% | 24.7% | 2.61% (active) | -91.8% (active) | -34.7% (active) | -23.5% (active) | 44.8% | 39.4% | 36.3% | 15.6% | 63.2% | 38.8% | 46.5% | 19.5% | 6.82% (active) | – |
| Cc1cc(N(CCNc2ccnc3cc(Cl)ccc23)Cc2ccco2)nc(Cl)n1 | 1.35% (active) | -33.4% (active) | -88.7% (active) | 15.4% | -66.5% (active) | -54.4% (active) | -63.4% (active) | -64.8% (active) | -33.4% (active) | -7.16% (active) | 32.2% | -79.2% (active) | -97% (active) | -74.4% (active) | -98.8% (active) | 20.8% | 0.284% (active) | -26.2% (active) | – |
| COc1ccc2c(c1)c(-c1nc(-c3c[nH]c4ncccc34)cs1)cn2CCCN1CCCCC1 | -5.93% (active) | -51.8% (active) | 46.9% | 43.9% | -17.7% (active) | 28.5% | -87.6% (active) | -75.6% (active) | -74.9% (active) | 73.6% | 51.2% | 58% | 36.5% | 77.5% | 22.3% | 66.1% | -0.15% (active) | – | – |
| Cc1cccc(C)c1NC(=O)CSC(=S)N1CCCCC1 | 105% | 103% | 96% | 111% | 105% | 97.6% | 112% | 98.2% | 105% | 97.6% | 97.2% | 110% | 85.6% | 89% | 101% | 99.3% | 101% | 87.8% | – |
| C=C1C(=O)O[C@H]2[C@H]1CC/C(COC(=O)NCc1c[nH]c3ccccc13)=C\CC[C@@]1(C)O[C@@H]21 | 4.35% (active) | 8.59% (active) | 72.1% | 69.4% | 82.8% | 50.4% | 45.2% | 16.4% | 33.9% | 70.5% | 84.2% | 44.4% | -62.7% (active) | 34.3% | -36.2% (active) | 102% | 7.29% (active) | 1.16% (active) | – |
| CSc1ccc(N(C)c2nc(C)nc3c2CCC3)cc1 | 7.62% (active) | -9.35% (active) | 35.1% | 38.1% | 12.1% | 20.1% | -38.2% (active) | 10.2% | – | 24% | 52.6% | 18.4% | 29.3% | 56.6% | 18.3% | -8.39% (active) | 8.07% (active) | 6.54% (active) | 20.5% |
| CNC(=O)c1cc(Oc2ccc3nc(NC(=O)Nc4ccc(Cl)cc4)sc3c2)ccn1 | 84.8% | 68.8% | 50.6% | 59.3% | 37.3% | 66% | 73.3% | 51.6% | – | 81.1% | 53.8% | 62.3% | 62.5% | 62.3% | 64.9% | 117% | 83.2% | 85.4% | 94.7% |
| COc1cccc(-c2nn(-c3ccccc3)cc2-c2ccnc(NCCCNS(=O)(=O)c3cccc(F)c3)c2)c1 | 21.9% | 15.1% | 55.4% | 42.8% | 27.5% | 11.9% | -45.6% (active) | 27.5% | – | 4% (active) | 45.1% | 32.3% | 9.64% (active) | 36.9% | 19.4% | 30.4% | 11.4% | -3.37% (active) | 32.4% |
| O=C1CCN2C(=O)Nc3ccccc3C2C1 (stereo unspecified) | 99% | 104% | 83.4% | 92% | 104% | 95.2% | 103% | 106% | – | 110% | 99.8% | 94.2% | 94.1% | 104% | 106% | 120% | 106% | 97.8% | 89.6% |
| CCCCCCCC(=O)SCC/C=C/[C@@H]1CC(=O)NCc2cccc(n2)CN(Cc2ccc3ccccc3c2)CC(=O)N[C@@H](C(C)C)C(=O)O1 | 57.8% | 14.5% | 29.2% | 48.9% | 35.9% | 34.8% | 9.24% (active) | 5.42% (active) | – | 56.5% | 53.9% | 57.1% | 36.4% | 21.6% | 34.7% | 0.931% (active) | 15.6% | 2.35% (active) | 35.8% |
| COc1cccc(-c2nn(-c3ccccc3)cc2-c2ccnc(NCCNS(=O)(=O)c3ccccc3)c2)c1 | 20.3% | 16.9% | 67.7% | 42.6% | 34.8% | 17.5% | 17.1% | 41% | – | 21% | 47.2% | 36.1% | 14.5% | 43.8% | 28.9% | 47.7% | 12.2% | 12.8% | 43.7% |
| Cn1cc(-c2csc(-c3cn(CCNC(=O)OC(C)(C)C)c4ccccc34)n2)c2cccnc21 | 60.1% | 90.9% | 88.5% | 94.3% | 83.1% | 36.9% | 20.1% | 82.4% | 94.3% | 88.2% | 67.9% | 87.8% | 42.7% | 122% | 74.3% | 82.4% | 43.4% | 42.3% | – |
| CCCCC[C@H]1C/C=C2/C(=O)C(Cl)=C[C@@H]2C/C=C\CCCC(=O)O[C@@H](CCCCC)C/C=C2/C(=O)C(Cl)=C[C@@H]2C/C=C\CCCC(=O)O1 | -24.6% (active) | -56% (active) | 11.9% | -57.8% (active) | -78.7% (active) | -37.7% (active) | -94.4% (active) | -74.7% (active) | -48.1% (active) | -46% (active) | 5.48% (active) | -42.2% (active) | -89.9% (active) | -20.2% (active) | -93% (active) | -77.4% (active) | 0.433% (active) | 3.32% (active) | – |
| COC(=O)[C@]12CC[C@@H](C)[C@H](C)[C@@H]1C1=CC(=O)[C@@H]3[C@@]4(C)C[C@@H](O)[C@H](O)[C@@]5(C)COC(=C45)C[C@@]3(C)[C@]1(C)CC2 | 26.5% | 27.4% | 32.8% | 60.8% | 39.5% | 49.2% | 41.3% | 57% | – | 33.6% | 75.8% | 55% | 65.8% | 83.3% | 69.5% | 37.5% | 59.7% | – | 71.1% |
| O=S(=O)(NCCNc1cc(-c2cn(-c3ccccc3)nc2-c2cccc(O)c2)ccn1)c1cccc(F)c1 | 5.71% (active) | 7.47% (active) | 48.1% | 51.5% | 32.3% | 25.4% | 26.9% | 36.5% | – | 53.1% | 46.6% | 50.4% | 23.5% | 56% | 36.3% | 57.4% | 18.7% | 18.5% | 44.3% |
| COc1ccc2c3c(c4ccccc4cc13)C(=O)N(CCN(C)CCN)C2=O | -67.1% (active) | -65.2% (active) | 8.84% (active) | -36.9% (active) | -86.3% (active) | -63.2% (active) | -98% (active) | -84.8% (active) | – | 22.3% | -48% (active) | -63.3% (active) | -83.7% (active) | -73.8% (active) | -71.6% (active) | -48.8% (active) | -65.1% (active) | -32.5% (active) | 3.18% (active) |

— PubChem BioAssay (NCI)
